PubChem BioAssay (NCATS)
Results filed as inconclusive are left out. Where a call stands in place of a potency, no number is given. Active and inactive are the calls of the source. Unless noted, calls follow the shape of the full dose curve. Peptide text beside a SMILES is read from it. * marks the point of attachment. Cbz = O=C(OCc1ccccc1)*

How the values were obtained:
[1] = qHTS for Inhibitors of the Functional Ribonucleoprotein Complex (vRNP) of Lassa (LASV) Arenavirus: LASV Primary Screen - GLuc reporter signal (AID 1347082; calls by dose curve; tested in HEK293 reporter line; also: nearly all actives have a fitted effect of over 60% in size; also: potency is read from the fitted curve at half-maximal effect)
[2] = qHTS for Inhibitors of the Functional Ribonucleoprotein Complex (vRNP) of Lassa (LASV) Arenavirus: Viability assay - alamar blue signal for LASV Primary Screen (AID 1347083; calls by dose curve; tested in HEK293 reporter line; also: nearly all actives have a fitted effect of over 80% in size; also: potency is read from the fitted curve at half-maximal effect)
[3] = qHTS for Inhibitors of the Functional Ribonucleoprotein Complex (vRNP) of Lymphocytic Choriomeningitis Arenaviruses (LCMV): Viability assay - alamar blue signal for LCMV Primary Screen (AID 1347085; calls by dose curve; tested in HEK293 reporter line; also: nearly all actives have a fitted effect of over 80% in size; also: potency is read from the fitted curve at half-maximal effect)
[4] = target: Nucleoprotein (Lymphocytic choriomeningitis virus (strain Armstrong)) (UniProt P09992); experiment: qHTS for Inhibitors of the Functional Ribonucleoprotein Complex (vRNP) of Lymphocytic Choriomeningitis Arenaviruses (LCMV): LCMV Primary Screen - GLuc reporter signal (AID 1347086); also: nearly all actives have a fitted effect of over 70% in size; also: potency is read from the fitted curve at half-maximal effect
[5] = Cytotoxicity counterscreen for inhibitors of SARS-CoV-2 cell entry (AID 1645845); also: nearly all actives have a fitted effect of over 50% in size; also: potency is read from the fitted curve at half-maximal effect
In short: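 After a 15 min room-temperature ATPLite 1step step, luminescence reflected ATP remaining in HEK293-ACE2 cells exposed to compound for 1 h plus 48 h at 37 C, with percent activity set by cell and no-cell controls.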

[6] = Primary qHTS to identify inhibitors of SARS-CoV-2 cell entry (AID 1645846); details: activity change, negative = inhibition: at 57.1 µM (top of the series) unless noted; also: nearly all actives have a fitted effect of over 45% in size
In short: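 HEK293 cells stably expressing human ACE2, pre-treated 1 h with compound, then infected with MLV particles pseudotyped with Wuhan-Hu-1 spike (C-terminal 19-aa truncation). Luciferase luminescence after 48 h at 37 °C, normalised to spike PP and bald PP.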

Sequence of Nucleoprotein (Lymphocytic choriomeningitis virus (strain Armstrong)) (P09992 whole entry, looked up): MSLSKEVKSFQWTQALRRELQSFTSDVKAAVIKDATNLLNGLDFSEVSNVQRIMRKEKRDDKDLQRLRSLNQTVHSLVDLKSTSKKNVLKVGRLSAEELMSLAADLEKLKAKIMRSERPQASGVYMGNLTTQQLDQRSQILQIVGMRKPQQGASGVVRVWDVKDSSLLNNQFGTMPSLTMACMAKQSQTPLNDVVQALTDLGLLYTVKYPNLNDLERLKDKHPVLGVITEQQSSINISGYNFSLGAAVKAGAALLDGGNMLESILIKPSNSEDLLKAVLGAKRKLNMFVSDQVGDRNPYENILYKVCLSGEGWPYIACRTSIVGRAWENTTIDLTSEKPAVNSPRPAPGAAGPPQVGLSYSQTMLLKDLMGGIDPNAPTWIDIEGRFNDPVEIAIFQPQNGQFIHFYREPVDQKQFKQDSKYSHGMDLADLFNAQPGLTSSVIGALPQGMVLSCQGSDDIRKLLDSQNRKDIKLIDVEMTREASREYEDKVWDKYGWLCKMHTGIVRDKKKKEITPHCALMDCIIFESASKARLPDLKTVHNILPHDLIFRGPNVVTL

Row | Compound | Potency [1] | Potency [2] | Potency [3] | Potency [4] | Potency [5] | Potency [6] | activity change, negative = inhibition [6]
1 | O=C(O)c1cc(O)c2c(c1)C(=O)c1cccc(O)c1C2=O | inactive | inactive | inactive | inactive | inactive |  | 
2 | c1ccc2c(Oc3nc(Nc4ccc(N5CCOCC5)cc4)c4ncn(C5CCCCC5)c4n3)cccc2c1 | inactive | inactive | inactive | inactive | inactive |  | 
3 | COc1ccc(Nc2nccc(NCCO)n2)cc1 | inactive | inactive | inactive | inactive | inactive | inactive | 
4 | COc1nccc(-c2c(-c3ccc(F)cc3)ncn2C2CCC(O)CC2)n1 (configuration not stated) | inactive | inactive | inactive | inactive | inactive | inactive | 
5 | O=C(O)C1=CC(O)C(O)[C@H](O)C1 (some centres not stated) | inactive | inactive | inactive | inactive | inactive |  | -8.99%
6 | C[Se]CCC(N)C(=O)O (configuration not stated) | inactive | inactive | inactive | inactive | inactive |  | -2.1% [at 114 µM]
7 | Cc1cnc(C(=O)O)c[n+]1[O-] | inactive | inactive | inactive | inactive | inactive |  | -9.41%
8 | CC(Oc1ccc(O)cc1)(P(=O)(O)O)P(=O)(O)O | inactive | inactive | inactive | inactive | inactive |  | -6.64%
9 | Cc1cn2cc(C(=O)N(C)CCO)cc(N[C@@H]3CCOc4cccc(C)c43)c2n1 | inactive | inactive | inactive | inactive | inactive | inactive | 
10 | C[C@H]1COC2=C1C(=O)C(=O)c1c2ccc2c1CCCC2(C)C | inactive | inactive | inactive | inactive | inactive |  | -2.76%
11 | CCN1CCN(c2ccc(Nc3cc(N(C)C(=O)Nc4c(Cl)c(OC)cc(OC)c4Cl)ncn3)cc2)CC1 | inactive | inactive | inactive | inactive | inactive | inactive | 
12 | Oc1cc2c(cc1O)C1c3ccc(O)c(O)c3OCC1(O)C2 (configuration not stated) | inactive | inactive | inactive | inactive | inactive |  | -5.64%
13 | CNc1nc(Nc2ccc(C(=O)N3CCOCC3)cc2OC)ncc1Cl | inactive | 24.3 µM (active) | inactive | inactive | inactive | inactive | 
14 | O=C1CN2Cc3c(ccc(Cl)c3Cl)N=C2N1 | inactive | inactive | inactive | inactive | inactive | inactive | 
15 | C[C@]12CCC3c4ccc(O)cc4CCC3C1CCC2=O (some centres not stated) | inactive | inactive | inactive | inactive | inactive | inactive | 
16 | CC(C)[C@H](O)C(=O)N[C@@H](C)C(=O)N[C@@H]1C(=O)N(C)CCc2ccccc21 | inactive | inactive | inactive | inactive | inactive |  | 4.11%
17 | COc1nccc(-c2c(-c3ccc(F)cc3)ncn2C2CCNCC2)n1 | inactive | inactive | inactive | inactive | inactive | inactive | 
18 | O=c1ccn([C@@H]2O[C@H](CO)[C@H](O)[C@@H]2F)c(=O)[nH]1 | 4.85 µM (active) | 6.11 µM (active) | 4.32 µM (active) | 3.06 µM (active) | inactive |  | -22.4%
19 | C#CCN(C)CC1=Cc2ccccc2Oc2ccccc21 | inactive | inactive | inactive | inactive | inactive |  | 1.65%
20 | CC(C)C[C@@H](N)[C@H](O)C(=O)N[C@H](C(=O)N[C@H](C(=O)N[C@@H](CC(=O)O)C(=O)O)C(C)C)C(C)C | inactive | inactive | inactive | inactive | inactive |  | -14%
21 | CN(C)c1ccc(-c2nc3ncc(Cl)c(N4CCN(CC(=O)Nc5nccs5)CC4)c3[nH]2)cc1 | inactive | inactive | inactive | inactive | inactive |  | -16% [at 27.1 µM]
22 | CCOC(=O)C1=C(N)Oc2ccc(Br)cc2C1C(C#N)C(=O)OCC (configuration not stated) | inactive | inactive | inactive | inactive | inactive |  | -18.1%
23 | CC(=O)SCC(Cc1ccccc1)C(=O)NCC(=O)OCc1ccccc1 (configuration not stated) | 1.09 µM (active) | 0.432 µM (active) | 0.172 µM (active) | 0.273 µM (active) | inactive |  | -34.7%
24 | c1cc(-c2sc(-c3ccncc3)c(-c3ccncc3)c2-c2ccncc2)ccn1 | inactive | inactive | inactive | inactive | inactive | inactive | 
25 | CC(C)C[C@@H](C=O)NC(=O)[C@H](CC(C)C)NC(=O)[C@H](CC(C)C)NC(=O)OCc1ccccc1 (Cbz-Leu-Leu-Leu-aldehyde) | 1.93 µM (active) | 4.32 µM (active) | 5.44 µM (active) | 3.43 µM (active) | 1.12 µM (active) |  | -96.8%
26 | C=C[C@@H]1CN2CCC1C[C@H]2[C@H](O)c1ccnc2ccc(OC)cc12 (some centres not stated) | inactive | inactive | inactive | inactive | inactive |  | -48.9%
27 | COC(=O)[C@H](c1ccccc1Cl)N1CCc2sccc2C1 | inactive | inactive | inactive | inactive | inactive |  | -28.2%
28 | CC(=O)NC(CS)C(=O)O (configuration not stated) | inactive | inactive | inactive | inactive | inactive |  | -1.31%
29 | O=c1cc(-c2ccccc2)oc2cc(O)cc(O)c12 | inactive | inactive | inactive | inactive | inactive | inactive | 
